Results on 42 compounds are retold here after PMC4336329 (PLoS ONE, 2015).

About 14,000 (4.5%) of roughly 310,000 compounds showed an effect of 50% or more. The effect is printed as a negative number. The list comes from a sample in which strong results are over-represented; it also holds similar structures and randomly drawn compounds.
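Also: peak tail current of the secondary pulse compared with the same well before compound.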

The target of the experiment is human ether-à-go-go-related gene (hERG) potassium channel (human, UniProt Q12809). Nature of the experiment: primary screen, population patch clamp on CHO cells stably expressing hERG; higher = less effect of the substance.
human ether-à-go-go-related gene (hERG) potassium channel, sequence (Q12809 whole entry, looked up): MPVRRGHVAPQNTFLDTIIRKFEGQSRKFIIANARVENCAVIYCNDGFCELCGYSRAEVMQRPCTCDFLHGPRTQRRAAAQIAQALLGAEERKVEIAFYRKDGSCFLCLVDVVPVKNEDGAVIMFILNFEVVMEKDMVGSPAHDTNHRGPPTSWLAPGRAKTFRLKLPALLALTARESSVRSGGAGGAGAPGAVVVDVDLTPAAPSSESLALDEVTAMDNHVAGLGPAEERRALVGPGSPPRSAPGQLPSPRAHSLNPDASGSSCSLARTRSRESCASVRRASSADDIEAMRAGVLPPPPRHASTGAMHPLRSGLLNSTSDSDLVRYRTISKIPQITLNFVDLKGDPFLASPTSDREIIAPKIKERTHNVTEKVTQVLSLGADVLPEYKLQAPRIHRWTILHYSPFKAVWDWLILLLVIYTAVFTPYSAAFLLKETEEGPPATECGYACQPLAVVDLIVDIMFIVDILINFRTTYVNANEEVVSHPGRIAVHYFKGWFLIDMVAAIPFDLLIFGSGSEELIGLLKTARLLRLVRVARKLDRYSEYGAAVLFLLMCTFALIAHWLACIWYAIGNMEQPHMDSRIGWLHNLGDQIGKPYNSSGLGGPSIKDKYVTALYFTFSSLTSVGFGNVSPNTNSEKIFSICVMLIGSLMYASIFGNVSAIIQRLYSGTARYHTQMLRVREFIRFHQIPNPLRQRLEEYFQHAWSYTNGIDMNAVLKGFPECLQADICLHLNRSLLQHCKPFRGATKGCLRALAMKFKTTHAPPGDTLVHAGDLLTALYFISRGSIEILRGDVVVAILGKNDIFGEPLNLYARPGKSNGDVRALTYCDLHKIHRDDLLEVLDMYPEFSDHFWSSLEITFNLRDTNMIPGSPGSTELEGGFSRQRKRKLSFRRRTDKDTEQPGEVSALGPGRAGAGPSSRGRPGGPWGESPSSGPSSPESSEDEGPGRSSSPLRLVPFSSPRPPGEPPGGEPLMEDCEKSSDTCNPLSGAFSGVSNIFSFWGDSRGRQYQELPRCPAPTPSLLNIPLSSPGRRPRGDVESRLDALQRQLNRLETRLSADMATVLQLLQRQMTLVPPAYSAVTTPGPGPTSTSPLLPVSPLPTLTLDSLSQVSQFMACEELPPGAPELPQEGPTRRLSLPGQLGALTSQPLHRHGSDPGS
In the case of `CS(=O)(=O)N(CC(=O)N1CCN(c2ccc(F)cc2)CC1)c1cccc(Cl)c1`, the “hERG current change (%, negative = inhibition) at 10uM” value is on record as -49.9%.
As to `Cc1ccc(SCCCCN2CCOCC2)cc1.Cl`, the “hERG current change (%, negative = inhibition) at 10uM” value was -24.6%.
The value for `O=C(CN1CCN(Cc2ccc(Cl)cc2)C1=O)NCCCN1CCOCC1` was -2.85%; that for `COc1ccc(CCNC(=O)c2cccs2)cc1` was 10.9%; that for `CCOc1ccccc1N1CCN(Cc2ccc(OC)c(OC)c2)CC1` was -69.2%.
Turning to `CC(C)c1ccc(CNc2c([N+](=O)[O-])c(=O)oc3ccccc23)cc1`, the “hERG current change (%, negative = inhibition) at 10uM” value is 14.2%.
The value for `O=C(c1ccco1)N1CCN(Cc2cc(=O)c(OCc3ccc(F)cc3)co2)CC1` was -62.2%.
Consider `Cc1cc(C(=O)N2CCN(c3ccc([N+](=O)[O-])cc3)CC2)no1`, for which the “hERG current change (%, negative = inhibition) at 10uM” value is recorded as -70.6%.
The value for `Cc1ccc(CNC(=O)c2ccccc2-n2cnnn2)cc1` was 9.73%.
The value for `Cc1cc(NC(=O)C2CCCCC2)nc2c1c(=O)oc1ccccc12` was 3.61%; that for `O=C(COc1ccccc1-c1ccccc1)NCc1ccco1` was -28%.
The value for `COc1ccc(S(=O)(=O)NC(C)C(=O)O)cc1` (stereo not drawn) was 1.62%.
For the compound `COC1(OC)N=C(N)C2(C#N)C(c3ccc(C)cc3)C12C#N` (stereo not drawn), the “hERG current change (%, negative = inhibition) at 10uM” value is recorded as 10.1%.
The value for `COc1cccc(C2CC(c3ccccc3Cl)n3nnnc3N2)c1` (stereo not drawn) was -12.1%; that for `Cc1ccc(C(CNS(=O)(=O)c2ccc(Br)cc2)N2CCN(C)CC2)cc1` (stereo not drawn) was -72.4%; that for `Cc1ccc(C(=O)N/C(=C\c2cn(S(=O)(=O)N(C)C)c3ccccc23)C(=O)NCCCn2ccnc2)cc1` was -28.6%.
In the case of `Cc1cccc(S(=O)(=O)NNC(=O)c2cc(-c3ccc(F)cc3)nc3ccccc23)c1`, the “hERG current change (%, negative = inhibition) at 10uM” value is 28.5%.
For `COc1ccc(Cl)cc1NC(=O)C1CCN(C(=O)C2CC(=O)N(c3ccc(C)cc3)C2)CC1` (stereo not drawn) the value was -60.4%; for `O=C(NCCCNc1ccnc2cc(Cl)ccc12)c1ccccc1F`, -72.4%; for `COc1ccc(C(=O)COC(=O)/C=C/c2ccccc2)cc1`, 6.99%.
The value for `COc1cc(OC)cc(-c2cc3nc4c(c(N5CCN(c6ncccn6)CC5)n3n2)CCCC4)c1` was 4.89%.
For `CCOC(=O)C1CCCN(Cc2cc(OC)c(O)c(OC)c2)C1` (stereo not drawn) the value was -2.31%; for `COc1ccc(-n2c(CN3CCN(C)CC3)nc3ccc([N+](=O)[O-])cc3c2=O)c(OC)c1`, -38.4%.
Turning to `CCCC(=O)n1nc(-c2ccco2)nc1SCc1ccccc1`, the “hERG current change (%, negative = inhibition) at 10uM” value is reported as 0.232%.
The value for `CCOC(=O)CSc1nc2c(sc3ccc([N+](=O)[O-])cc32)c(=O)n1Cc1ccco1` was -32.4%.
Take `CC(C)(C)NC(=O)NC(=O)C[n+]1ccc(Cc2ccc([N+](=O)[O-])cc2)cc1.[Cl-]`: the “hERG current change (%, negative = inhibition) at 10uM” value is listed as -5.27%.
Turning to `O=C(NCc1ccc(F)cc1)c1cc2ccccc2o1`, the “hERG current change (%, negative = inhibition) at 10uM” value is given as -13.4%.
Turning to `CCCCCCNC(=O)c1cc(-c2ccco2)nc2ccccc12`, the “hERG current change (%, negative = inhibition) at 10uM” value is recorded as -11.5%.
For `COc1ccc(Nc2nc(N)nc(CSC(=S)N3CCN(c4ccccc4)CC3)n2)cc1` the value was 14.1%; for `CN(C)CCNC(=O)c1ccccc1-c1cc2ccccc2c(=O)o1`, -54.6%.
For `COc1cc(OC)c(OC)cc1CCC(C)NC(=O)Cc1ccccc1` (stereo not drawn) the value was 5.68%; for `O=C(NC(=S)Nc1cccnc1Cl)c1ccc(Cl)cc1`, 15.5%.
With `Cc1noc(NS(=O)(=O)c2ccc(NC(=O)C34CCC(CC3)C4)cc2)c1C`, the “hERG current change (%, negative = inhibition) at 10uM” value is reported as -9.55%.
Regarding `CCCCN(C1CCS(=O)(=O)C1)S(=O)(=O)c1cccs1` (stereo not drawn), the “hERG current change (%, negative = inhibition) at 10uM” value is on record as -7.11%.
For `CCN(CC(=O)NCc1ccc(F)cc1)C(=O)CN1CCN(c2ccccc2OC)CC1` the value was -61.4%; for `O=C(COc1ccc(F)c(Cl)c1)N1CCN(c2ccccn2)CC1`, -55.3%; for `c1ccc2c(-c3nnc4n3CCCCC4)cc(-c3ccncc3)nc2c1`, -48.7%.
For `O=C(NC1CC1)C1=C[C@@H](c2ccccc2)C[C@@H](OCc2ccc(CO)cc2)O1` the value was -38.3%; for `N#CC(c1ccccc1)N1CCOCC1` (stereo not drawn), 6.63%.
Turning to `Cc1cccnc1NCC(O)COc1ccccc1` (stereo not drawn), the “hERG current change (%, negative = inhibition) at 10uM” value was found to be -37.5%.
Turning to `N#Cc1ccc(Cn2cc(C=O)c3ccccc32)cc1`, the “hERG current change (%, negative = inhibition) at 10uM” value is listed as -80.8%.
For `CCCOc1ccccc1N/C(=N\S(=O)(=O)c1ccc(C)cc1)Nc1nc(C)cc(C)n1` the value was 26.1%.
